# ± gives the standard deviation of the averaged measurements.
# Assays:
# Experiment in all cases: cell viability (% of vehicle); higher = less cytotoxic
# Settings in all cases: 10 µM; 72 h
# [1] = tested on: HCI01 (cells of a triple-negative basal-like breast cancer xenograft)
# [2] = tested on: HCI03 (cells of an ER-positive luminal breast cancer xenograft)
# [3] = tested on: HCI09 (cells of a triple-negative luminal androgen receptor type breast cancer xenograft)
# [4] = tested on: HCI11 (cells of an ER-positive luminal breast cancer xenograft)
# [5] = tested on: HCI13 (cells of an ER-positive luminal breast cancer xenograft)
# [6] = tested on: HCI16 (cells of a triple-negative basal-like breast cancer xenograft)
# [7] = tested on: UCD52 (cells of a triple-negative basal-like breast cancer xenograft)
# [8] = tested on: WHIM2 (cells of a triple-negative basal-like breast cancer xenograft)
# [9] = tested on: WHIM30 (cells of a triple-negative basal-like breast cancer xenograft)
# 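Further: PDX cells carrying CMV promoter-driven luciferase, viability read as total photon flux per second by IVIS imaging following D-luciferin, vehicle control 0.1% DMSO.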
SMILES,cell viability [1],cell viability [2],cell viability [3],cell viability [4],cell viability [5],cell viability [6],cell viability [7],cell viability [8],cell viability [9]
Cc1ncc([N+](=O)[O-])n1CCO [Metronidazole],91.9 ± 32,135,90.8 ± 28,89.6,104 ± 9,133,77.3 ± 7.2,81 ± 16,131 ± 4.7
CCCNC1CCc2nc(N)sc2C1.Cl.Cl.O (stereo not drawn) [Pramipexole 2HCl Monohydrate],126 ± 3.4,131,107.2 ± 0.44,110,97.4 ± 1.9,138,103 ± 16,94.3 ± 11,103 ± 4.9
Nc1nc(Cl)nc2c1ncn2C1OC(CO)C(O)C1F (stereo not drawn) [Clofarabine],162.3 ± 0.47,175,141 ± 70,126,180 ± 11,92.9,143 ± 24,–,128.5 ± 0.14
CC(C)(O)c1ccccc1CCC(SCC1(CC(=O)[O-])CC1)c1cccc(C=Cc2ccc3ccc(Cl)cc3n2)c1.[Na+] (stereo not drawn) [Montelukast Sodium],41.5 ± 20,169,83.3 ± 85,103,45.5 ± 6.3,165,–,50.8 ± 12,156.57 ± 0.11
COc1ccccc1N1CCN(CCCNc2cc(=O)n(C)c(=O)n2C)CC1.Cl [Urapidil HCl],96.7 ± 8.1,125,89.54 ± 0.6,80.2,93.3 ± 1.2,105,97.6 ± 7.3,98.8 ± 5.4,111 ± 3.3
CO[C@H]1C(=O)[C@]2(C)[C@@H](OC)C[C@H]3OC[C@@]3(OC(C)=O)[C@H]2[C@H](OC(=O)c2ccccc2)[C@]2(O)C[C@H](OC(=O)[C@H](O)[C@@H](NC(=O)OC(C)(C)C)c3ccccc3)C(C)=C1C2(C)C [Cabazitaxel],78.1 ± 51,113,66.2 ± 5.4,89.2,106 ± 5.1,–,70.3 ± 4.9,72 ± 11,107 ± 4.8
CN1C(C(=O)Nc2ccccn2)=C(O)c2ccccc2S1(=O)=O [Piroxicam],103 ± 9.8,102,53.8 ± 29,133,103 ± 3.6,90.5,88.27 ± 0.58,91.5 ± 17,117 ± 13
CCCCNc1cc(C(=O)O)cc(S(N)(=O)=O)c1Oc1ccccc1 [Bumetanide],109 ± 9.6,95.9,109 ± 8.9,92,89.5 ± 4,108,99 ± 1.3,78.6 ± 14,133 ± 26
CCCCC1=NC2(CCCC2)C(=O)N1Cc1ccc(-c2ccccc2-c2nn[nH]n2)cc1 [Irbesartan],86.3 ± 2,105,94.6 ± 3.9,91.8,114 ± 2.4,107,103 ± 5.5,105 ± 4.9,82.7 ± 24
CCCCNC(=O)NS(=O)(=O)c1ccc(C)cc1 [Tolbutamide],80.9 ± 42,118,91.4 ± 5.3,83.6,88.9 ± 3.6,101,96.6 ± 5.1,105 ± 25,101 ± 8.5
CCn1cc(C(=O)O)c(=O)c2cc(F)c(N3CCNC(C)C3)c(F)c21.Cl (stereo not drawn) [Lomefloxacin HCl],97.5 ± 19,95.2,94.5 ± 7.8,96.1,76 ± 14,107,91.5 ± 2.9,83.75 ± 0.15,150 ± 10
Cc1cc(C2CCCCC2)n(O)c(=O)c1 [Ciclopirox],93 ± 59,67.7,26.8 ± 3.4,51.7,73.9 ± 3.7,117,92.7 ± 3.6,–,94.5 ± 12
[I-].[K+] [Potassium Iodide],98.5 ± 37,134,97 ± 8.2,97.4,169 ± 3.2,127,102 ± 6.1,82 ± 5.4,121 ± 7.5
Cc1nc2n(c(=O)c1CCN1CCC(c3noc4cc(F)ccc34)CC1)CCCC2O (stereo not drawn) [Paliperidone],106 ± 11,172,94.6 ± 17,86.3,117 ± 4,113,113 ± 7.6,135 ± 24,127 ± 4.2
CC(C)Cn1cnc2c(N)nc3ccccc3c21 [Imiquimod],92.9 ± 12,109,72.71 ± 0.55,42.7,91 ± 20,–,76.7 ± 1.4,115 ± 14,116 ± 8
Cl.N=C(N=C(N)N)N1CCOCC1 [Moroxydine HCl],91.5 ± 36,114,92.5 ± 3.5,89.2,–,138,87.98 ± 0.46,70.25 ± 0.58,164.7 ± 0.024
C#CC1(O)CCC2C3CCc4cc(OC)ccc4C3CCC21C (stereo not drawn) [Mestranol],131 ± 12,136,94.681 ± 0.043,106,–,104,71.2 ± 21,159 ± 12,121.2 ± 0.15
CCC(=O)OC1(C(=O)CCl)C(C)CC2C3CCC4=CC(=O)C=CC4(C)C3(F)C(O)CC21C (stereo not drawn) [Clobetasol propionate],116 ± 22,125,116 ± 54,132,–,196,142 ± 10,91 ± 25,–

SMILES,cell viability [1],cell viability [2],cell viability [3],cell viability [4],cell viability [5],cell viability [6],cell viability [7],cell viability [8],cell viability [9]
C#CC1(O)CCC2C3CCc4cc(O)ccc4C3CCC21C (stereo not drawn) [Ethinyl Estradiol],107 ± 7.8,119,103 ± 15,102,–,93.3,84 ± 3.5,107 ± 25,109 ± 21
CCCC1O[C@@H]2C[C@H]3[C@@H]4CCC5=CC(=O)C=C[C@]5(C)[C@H]4[C@@H](O)C[C@]3(C)[C@]2(C(=O)CO)O1 (stereo partly drawn) [Budesonide],113 ± 30,102,164 ± 40,140,–,173,141 ± 9.5,74.4 ± 20,–
N=C(N)NCCCC[C@@H]1NC(=O)CCSSC[C@@H](C(N)=O)NC(=O)[C@@H]2CCCN2C(=O)[C@H](Cc2c[nH]c3ccccc23)NC(=O)[C@H](CC(=O)O)NC(=O)CNC1=O [Eptifibatide],101 ± 25,148,120 ± 79,93.4,–,194,123 ± 15,101 ± 13,138 ± 4.8
Cc1onc(-c2ccccc2Cl)c1C(=O)NC1C(=O)N2C1SC(C)(C)C2C(=O)[O-].O.[Na+] (stereo not drawn) [Cloxacillin Sodium],141 ± 32,176,161 ± 95,134,191 ± 2.4,–,154 ± 38,132 ± 37,199 ± 20
C=CCNC1=C2CC(C)CC(OC)C(O)C(C)C=C(C)C(OC(N)=O)C(OC)C=CC=C(C)C(=O)NC(=CC1=O)C2=O (stereo not drawn),105 ± 37,57.1,26.7 ± 0.77,72.5,–,106,91.6 ± 5.4,63.25 ± 0.14,85.1 ± 8.4
O[C@@H]1CO[C@H]2[C@@H]1OC[C@@H]2O [Isosorbide],115 ± 23,147,103 ± 2.9,102,–,116,99.9 ± 3.7,107.6 ± 0.11,112 ± 15
C#CC1(O)CCC2C3CCC4=CC(=O)CCC4C3CCC21C (stereo not drawn) [Norethindrone],91.4 ± 26,134,93.6 ± 6.6,97.8,–,128,93.3 ± 11,93.1 ± 21,–
Cl.O=C(CCCN1CCC(O)(c2ccc(Cl)cc2)CC1)c1ccc(F)cc1 [Haloperidol hydrochloride],114 ± 14,99.6,103 ± 31,106,–,127,63.4 ± 4.9,114 ± 6.5,60.2 ± 8.8
O=c1c(O)c(-c2ccc(O)c(O)c2)oc2cc(O)cc(O)c12 [Quercetin],124 ± 46,123,141 ± 4.7,99.2,–,151,102 ± 1.3,107.1 ± 0.64,128 ± 17
Cc1cc(Nc2cc(CN3CCOCC3)c3nc(C)c(Cc4ccc(Cl)cc4F)n3n2)n[nH]1,142 ± 56,116,64.3 ± 15,196,–,199,103 ± 19,–,–
CC12CCC3c4ccc(O)cc4CCC3C1CCC2=O (stereo not drawn) [Estrone],99.5 ± 6.1,112,97.3 ± 9.7,102,–,89.5,87.3 ± 6.6,113 ± 22,153 ± 14
CC(C)c1cc(C(=O)N2Cc3ccc(CN4CCN(C)CC4)cc3C2)c(O)cc1O,116 ± 49,43.7,25.4 ± 3.1,124,–,109,77.1 ± 2.9,75.3 ± 3.1,176 ± 25
CCCCCC(O)C=CC1C(O)CC(=O)C1CCCCCCC(=O)O (stereo not drawn) [Alprostadil],86.5 ± 76,124,145 ± 75,104,–,175,124 ± 2.3,147 ± 12,141 ± 4.9
CCC1OC(=O)C(C)C(OC2CC(C)(OC)C(O)C(C)O2)C(C)C(OC2OC(C)CC(N(C)C)C2O)C(C)(O)CC(C)CN(C)C(C)C(O)C1(C)O (stereo not drawn) [Azithromycin],145 ± 30,137,116 ± 5.9,121,–,124,105 ± 26,114.9 ± 1.1,119 ± 24
NS(=O)(=O)c1cc2c(cc1Cl)NCNS2(=O)=O [Hydrochlorothiazide],95 ± 30,106,134 ± 72,92.7,–,177,105 ± 3,101 ± 3.8,139 ± 11
COc1ccccc1OCC(O)CO (stereo not drawn) [Guaifensin],108 ± 4.8,131,112 ± 21,102,–,117,91.7 ± 1,95 ± 18,141 ± 10
CO[C@@]1(NC(=O)[C@H](C(=O)[O-])c2ccc(O)cc2)C(=O)N2C(C(=O)[O-])=C(CSc3nnnn3C)CO[C@@H]21.[Na+].[Na+] [Moxalactam (sodium salt)],116 ± 30,120,108 ± 3.6,66.4,–,148,144 ± 7,92.8 ± 6.9,126 ± 2.9
CC(=O)OC1(C(C)=O)CCC2C3C=C(C)C4=CC(=O)CCC4(C)C3CCC21C (stereo not drawn) [Megestrol Acetate],112 ± 6.4,121,106 ± 10,91.8,–,102,103 ± 16,93.7 ± 14,127.9 ± 0.7
